# From the supplement of paper PMC10498489
# Among all 2,300 compounds or so, about 330 (14%) showed activity. Only a sample is shown. Values without a mark were called inactive.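 How the source made its calls: active = median modified Z-score above 1.96; inactive = 1.96 or below.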
# Tested on: HepG2 Srxn1-GFP reporter cells (+30 nM CDDO-Me)
# Test: Srxn1-GFP intensity median modified Z-score relative to plate median; higher = stronger NRF2 / oxidative stress reporter activation, active = hit call of the paper
# Conditions: 10 µM; exposure time: 24h
# In short: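 The per-plate modified Z-score of GFP intensity, taken as a median across replicates, is what each value represents. Three replicate plates of HepG2 Srxn1-GFP BAC reporter cells were exposed for 24 h to an NRF2 activator at 30 nM combined with compound at 10 μM (≤0.1% DMSO). Cytoplasmic GFP per cell was read from confocal images, excluding any with under 100 cells, and scaling used 1.4826 × median absolute deviation.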
row,Structure (SMILES),Srxn1-GFP intensity median modified Z-score
1,Nc1ccc(S(=O)(=O)O)cc1 [euspeclibcmpd2086],2.19 (active)
2,CC(C)(S)C(N)C(=O)O (stereo not drawn) [euspeclibcmpd968],0.0726
3,C=CCSCC=C [euspeclibcmpd1525],2.8 (active)
4,CC(=O)Oc1ccccc1C(=O)Oc1ccccc1C(=O)O [euspeclibcmpd1749],-0.327
5,COc1ccc2oc(-c3ccccc3OC)cc(=O)c2c1,0.553
6,CC(=O)NC1C(O)OC(CO)C(O)C1O (centres undefined) [euspeclibcmpd1995],-0.204
7,CN1C(C(=O)N=c2cccc[nH]2)C(=O)c2ccccc2S1(=O)=O (centres undefined) [euspeclibcmpd238],-0.406
8,O=C(O)CC(O)(CC(=O)O)C(=O)O [euspeclibcmpd2464],-0.363
9,CC=C(C1=CC(=O)C(OC)=C(OC)C1=O)c1ccccc1 [euspeclibcmpd1978],-0.444
10,COc1ccc(CC(N)C(=O)N[C@@H]2[C@@H](CO)OC(n3cnc4c(N(C)C)ncnc43)[C@@H]2O)cc1 (stereo partly drawn) [euspeclibcmpd2118],2.51 (active)
11,NCCCCC(NC(CCc1ccccc1)C(=O)O)C(=O)N1CCCC1C(=O)O (centres undefined) [euspeclibcmpd423],0.0552
12,CCCCCCCCCCCCCCC(C(=O)OC)C(O)(CC(=O)OC)C(=O)OC (stereo not drawn) [euspeclibcmpd2214],-0.435
13,CC(=O)Nc1ccc(S(=O)(=O)Nc2ccc(C)cc2)cc1,0.323
14,CN(CCOc1ccc(Cc2sc(=O)[nH]c2O)cc1)c1ccccn1 [euspeclibcmpd2243],0.517
15,COC(=O)c1c(OC)cc2c(c1C)Oc1c(Cl)c(O)c(Cl)c(C)c1C(=O)O2 [euspeclibcmpd1672],0.324
16,CC=CC1=C(C(=O)O)N2C(=O)C(NC(=O)C(N)c3ccc(O)cc3)C2SC1 (centres undefined) [euspeclibcmpd754],0.0492
17,O=C(Nc1ccc(Br)cc1Cl)c1cc(Cl)ccc1O,0.489
18,CCS(=O)(=O)CCn1c([N+](=O)[O-])cnc1C [euspeclibcmpd439],0.00367
19,Clc1ccc(COC(Cn2ccnc2)c2ccc(Cl)cc2Cl)cc1 (centres undefined) [euspeclibcmpd413],15.1 (active)
20,Cc1nc2ccccc2n1Cc1ccc(Cl)cc1 [euspeclibcmpd2199],5.5 (active)
21,O=C1/C(=C\c2cccs2)CC/C1=C\c1cccs1,2.51 (active)
22,CC(=O)C1CCC2C3CC(C)=C4CC(=O)CC[C@]4(C)C3[C@@H](O)C[C@]12C (some centres undefined) [euspeclibcmpd179],-0.562
23,NC(=O)NCCCC(N)C(=O)O (centres undefined) [euspeclibcmpd1533],-0.136

row,Structure (SMILES),Srxn1-GFP intensity median modified Z-score
1,CC12CCC3c4ccc(O)cc4CCC3C1C[C@H](O)[C@@H]2O (some centres undefined) [euspeclibcmpd2315],-0.0343
2,O=C(O)c1nc2cc(Cl)c(Cl)cc2[nH]c1=O [euspeclibcmpd1804],-0.361
3,CCC1(CC)C(=O)CC=NC1=O [euspeclibcmpd1119],-0.354
4,NC(COCc1ccccc1)C(=O)O (stereo not drawn) [euspeclibcmpd2285],-0.141
5,Nc1ccc(S(=O)(=O)N=c2cc[nH]n2-c2ccccc2)cc1 [euspeclibcmpd1061],0.53
6,CC1(C)OC2CC3C4CC(F)=C5CC(=O)CCC5(C)C4C(O)CC3(C)C2(C(=O)CO)O1 (centres undefined) [euspeclibcmpd1953],-0.815
7,CC1CC[C@@]2(OC1)O[C@H]1CC3C4CC[C@@H]5C[C@@H](O)CC[C@]5(C)C4CC[C@]3(C)[C@H]1[C@@H]2C (some centres undefined) [euspeclibcmpd2070],-0.402
8,C[C@]12CCC3c4ccc(O)cc4CCC3C1CCC2=O (some centres undefined) [euspeclibcmpd118],-0.384
9,COc1ccc2oc(-c3ccccc3OC)cc(=O)c2c1 [euspeclibcmpd1670],3.62 (active)
10,COc1cc(OC)c2c(=O)c(-c3ccccc3)c(C)oc2c1OC [euspeclibcmpd2303],1.35
11,CC1(C)SC2C(NC(=O)[C@@H](NC(=O)N3CCNC3=O)c3ccccc3)C(=O)N2C1C(=O)O (stereo partly drawn) [euspeclibcmpd2116],-0.415
12,CC(C)(C)CC(C)(C)c1ccc(OCCOCC[N+](C)(C)Cc2ccccc2)cc1 [euspeclibcmpd33],9.81 (active)
13,CC(=O)O[C@H]1CC[C@@]2(C)C(=CCC3C2CC[C@@]2(C)C3CC[C@@H]2C(C)CCCC(C)C)C1 (some centres undefined) [euspeclibcmpd2217],-0.115
14,NC(=O)N1c2ccccc2CC(=O)c2ccccc21 [euspeclibcmpd673],-0.538
15,Cc1c[nH]c(=NC(=O)C2C(=O)c3ccccc3S(=O)(=O)N2C)s1 (centres undefined) [euspeclibcmpd2190],-0.367
16,CC(C)c1c(C(=O)Nc2ccccc2)c(-c2ccccc2)c(-c2ccc(F)cc2)n1CC[C@@H](O)C[C@@H](O)CC(=O)O [euspeclibcmpd2076],0.0135
17,CCCc1nn(C)c2c(=O)nc(-c3cc(S(=O)(=O)N4CCN(C)CC4)ccc3OCC)[nH]c12 [euspeclibcmpd1008],-0.649
18,CON=C(C(=O)NC1C(=O)N2C(C(=O)O)=C(CSc3nnnn3C)CSC12)c1csc(=N)[nH]1 (centres undefined) [euspeclibcmpd505],-0.115
19,O=C(CCCl)NCCc1ccccc1 [euspeclibcmpd2364],0.0303
20,CC1=C(C(=O)O)N2C(=O)[C@@H](NC(=O)C(N)c3ccc(O)cc3)[C@H]2SC1 (some centres undefined) [euspeclibcmpd47],0.774
21,O=S(=O)(O)c1cc(N=C=S)ccc1C=Cc1ccc(N=C=S)cc1S(=O)(=O)O [euspeclibcmpd1825],-0.132
22,CNS(=O)(=O)Cc1ccc2[nH]cc(CCN(C)C)c2c1 [euspeclibcmpd759],-0.145
23,CCCCOc1cc(C(=O)NCCN(CC)CC)c2ccccc2n1 [euspeclibcmpd89],0.582

row,Structure (SMILES),Srxn1-GFP intensity median modified Z-score
1,O=C(O)CC(O)(CC(=O)O)C(=O)O [euspeclibcmpd2462],0.449
2,Oc1cccc(O)c1 [euspeclibcmpd262],13.8 (active)
3,COc1cc(OC)c2c(=O)c(O)c(-c3ccc(OC)c(OC)c3)oc2c1 [euspeclibcmpd2117],-0.572
4,C=CCOC(=O)C1=C(C)NC(C)=C(C(=O)OCC=C)C1/C=C/c1ccccc1,4.92 (active)
5,Cn1c(SC2CCCCC2=O)nnc1-c1cccc(Br)c1 (centres undefined),4.66 (active)
6,N[C@@H]1CCCC[C@H]1N [euspeclibcmpd2386],1.79
7,S=C1SCN(Cc2ccccc2)CN1Cc1ccccc1 [euspeclibcmpd1200],10 (active)
8,CO[C@H]1/C=C/O[C@@]2(C)Oc3c(C)c(O)c4c(O)/c(c(=CNN5CCN(C)CC5)c(O)c4c3C2=O)=N\C(=O)/C(C)=C\C=C\C(C)[C@H](O)[C@@H](C)[C@@H](O)[C@@H](C)[C@@H](OC(C)=O)[C@@H]1C (some centres undefined) [euspeclibcmpd263],-0.401
9,CC(C)C1=CC2=CCC3[C@](C)(CCC[C@]3(C)C(=O)O)C2CC1 (stereo partly drawn) [euspeclibcmpd1332],-0.234
10,C#CCCCCCCCCCCCc1ccco1 [euspeclibcmpd2261],-0.224
11,C[C@H](CCC(=O)O)[C@H]1CCC2C3C(CC[C@@]21C)[C@@]1(C)CC[C@@H](O)C[C@H]1C[C@H]3O (some centres undefined) [euspeclibcmpd2399],-0.395
12,CON(C)C(=O)c1cc(-c2ccccc2)nc2ccccc12,1.63
13,CCCN1C(=O)/C(=C/c2ccc(-n3ccnc3)cc2)SC1=S,9.18 (active)
14,CCc1cc(Cl)c(OC)c(C(=O)NCC2CCCN2CC)c1O (centres undefined) [euspeclibcmpd333],0.457
15,CS(=O)(=O)c1ccc([C@H](O)[C@H](CF)NC(=O)C(Cl)Cl)cc1 [euspeclibcmpd827],-0.193
16,CCCCC/C=C/CCC(=O)N[C@H]1[C@H](Oc2c3cc4cc2Oc2ccc(cc2Cl)[C@@H](O[C@@H]2O[C@H](CO)[C@@H](O)[C@H](O)[C@H]2NC(C)=O)c2[nH]c(O)c(c5ccc(O)c(c5)c5c(OC6O[C@H](CO)[C@@H](O)[C@H](O)[C@@H]6O)cc(O)cc5c(=C(O)O)[nH]c2O)NC(=O)[C@@H]4NC(=O)[C@H]2NC(=O)C(Cc4ccc(c(Cl)c4)O3)NC(=O)[C@H](N)c3ccc(O)c(c3)Oc3cc(O)cc2c3)O[C@H](CO)[C@@H](O)[C@@H]1O (some centres undefined) [euspeclibcmpd852],-0.162
17,CC(C)CCCC(C)[C@H]1CCC2C3CC=C4C[C@@H](O)CC[C@]4(C)C3CC[C@@]21C (stereo partly drawn) [euspeclibcmpd354],0.396
18,CCCCCCCCCCCCC(C(=O)O)C(C)C(=O)O (stereo not drawn) [euspeclibcmpd1524],0.456
19,COc1ccc(O)cc1 [euspeclibcmpd4],-0.253
20,COc1cc(OC)c2c(=O)cc(-c3ccccc3)oc2c1 [euspeclibcmpd1677],0.503
21,COC1=CC(=O)C(C(=O)c2ccccc2)=CC1=O [euspeclibcmpd1986],-0.559
22,CCCCNC(=O)c1ccc(NC(C)=O)cc1,0.99
23,CC1(OC(=O)C=Cc2ccccc2)CC(O)C2(O)C=COC(OC3OC(CO)C(O)C(O)C3O)C12 (centres undefined) [euspeclibcmpd1930],0.27
